# According to PubChem BioAssay (Tox21):
# A number with no mark means an inactive call. Activity calls are given as the source filed them. Calls follow the shape of the dose curve; as a rule, active = well fitted curve in the direction sought with a large enough effect in the repeat runs; inconclusive = weak or mixed curves; inactive = flat fitted curve, though single readings scatter.
# Assay: qHTS assay to test for compound auto fluorescence at 590 nm (red) in HEK293 cell free culture (AID 720683)
# Conditions: cell-free medium autofluorescence, Ex540/Em590 red; series mostly up to 91.3 µM; fluorescence, % of fluorescent control: at the top concentration
# Description: U.S. Tox21 Program National Center for Advancing Translational Sciences [NCATS] NIH Chemical Genomics Center [NCGC] U.S. Environmental Protection Agency [EPA] National Institutes of Environmental Health Sciences [NIEHS] National Toxicology Program [NTP] U.S. Food and Drug Administration [FDA] Tox21 Assay Overview: Compound auto fluorescence often interferes with screening of the compound library against various biological targets and signaling pathways. Some of these compounds may have fluorophoric properties. Such properties may interfere with the assay outputs resulting in false positives and/or negatives. To decrease such complications and ensure the compound activities are relevant in terms of biological response, the Tox21 10K compound library was screened for auto fluorescence. From the fluorophores used as reporter signals in our screening assays, the auto fluorescence equivalencies of compounds against three fluorophores have been evaluated: Triamterene, Fluorescein and Rose Bengal sodium for blue, green and red fluorescence, respectively. The fluorescence intensities were measured using Excitation/Emission wavelengths at 405/460nm, 485/535nm and 540/590nm for blue, green and red labels, respectively. This assay includes the red fluorescence data.
# Tox21 Assay Protocol Summary: 5 uL of culture medium (DMEM containing 10% FBS) per well was dispensed into black wall/clear bottom 1536-well plates using a Multidrop Combi Dispenser (ThermoFisher Scientific, Waltham, MA). After 23 nL compound or DMSO vehicle was transferred into assay plate by a pintool work station (Kalypsys, San Diego, CA), fluorescence intensities in the assay plates were measured by an Envision (PerkinElmer, Shelton, CT) plate reader using three labels for measuring blue, green and red fluorescence at […] 460, 535 and 590nm respectively.
# % is scaled to controls: 0 for no effect and ±100 for the full control effect.
SMILES,"fluorescence, % of fluorescent control",Potency
Nc1ccccc1S(=O)(=O)c1ccccc1,-0.0276%,–
CN1CCC(=C2c3ccccc3Sc3ccccc32)CC1,0.459% [at 46 µM],–
CCCCCCc1ccc(-c2ccc(C#N)cc2)cc1,0.057%,–
CC(C)(C)Cl,-0.126% [at 95.7 µM],–
CCCCCCCCCCCCCCCCOS(=O)(=O)O,0.587% [at 46 µM],–
O=C(Nc1ccc(S(=O)(=O)N2CCOCC2)cc1)c1cc(Cl)ccc1NS(=O)(=O)c1ccc(Cl)s1,0.0179% [at 46 µM],–
CCCCC(=O)OCC(=O)[C@H]1[C@H](C)C[C@H]2[C@@H]3C[C@H](F)C4=CC(=O)C=C[C@]4(C)[C@@]3(F)[C@@H](O)C[C@@]21C,-0.582% [at 46 µM],–
Nc1c(CC(=O)O)cccc1C(=O)c1ccc(Br)cc1,-0.0099% [at 46 µM],–
OCCN1CCN(CCCN2c3ccccc3C=Cc3ccccc32)CC1,–,inactive
CCCCCCCCCCCCN1CCCCCC1=O,-0.0574%,–
CC(=O)[O][Al][O]C(C)=O,–,inactive
Cc1cccc(Nc2ccccc2)c1,-0.174%,–
CCCCCCCCCOS(=O)(=O)O,0.24%,–
NCC(=O)O,0.0224% [at 46 µM],–
O=C1OC(CN2CCOCC2)CN1/N=C/c1ccc([N+](=O)[O-])o1 (stereo not given),0.0972% [at 18.6 µM],–
C=C(C)C(=O)OCCO,0.0517% [at 95.7 µM],–
C[N+]1(C)CCC(OC(=O)C(O)(c2ccccc2)C2CCCC2)C1 (stereo not given),–,inactive
Cc1cccc(C)c1NC(=O)CN(CC(=O)O)CC(=O)O,0.106% [at 46 µM],–
CC(=O)c1ccc2c(c1)N(CCCN(C)C)c1ccccc1S2,-0.0325% [at 18.6 µM],–
O=[N+]([O-])c1ccc(NCCO)c(OCCO)c1,0.0225%,–

SMILES,"fluorescence, % of fluorescent control",Potency
CN(C)C(=O)NC1(c2ccccc2)CCN(CC[C@@]2(c3ccc(F)c(F)c3)CN(C(=O)c3ccccc3)CCO2)CC1,-0.136%,–
O=C(OCCCCCCOC(=O)c1ccccc1)c1ccccc1,0.223%,–
CC1CCC(=O)C1=O (stereo not given),-0.229% [at 95.7 µM],–
CCC(C)O (stereo not given),0.0219% [at 95.7 µM],–
CCC(C)c1cc(C(C)(C)C)c(O)c(C(C)(C)C)c1 (stereo not given),-0.071%,–
C/C=C/C(=O)CC,-0.144% [at 18.6 µM],–
CCCCc1ncc(/C=C(\Cc2cccs2)C(=O)O)n1Cc1ccc(C(=O)O)cc1,0.221% [at 46 µM],–
COS(=O)(=O)C(F)(F)F,-0.0208% [at 95.7 µM],–
COc1cc(Cl)ccc1Oc1ccc(Cl)cc1Cl,0.116%,–
OCCNCc1ccccc1,-0.569%,–
CCCn1cnc2c1c(=O)n(CCCCC(C)=O)c(=O)n2C,0.365% [at 46 µM],–
C=CC(=O)OCCOCCOCCOCCOC(=O)C=C,–,inactive
Nc1ncn([C@H]2C[C@H](O)[C@@H](CO)O2)c(=O)n1,-0.104% [at 46 µM],–
CCCCCCCC/C=C\CCCCCCCC(=O)OCC,0.116%,–
CN(C)c1ccc(CCO)cc1,0.0609%,–
O=C(O)C(S)C(S)C(=O)O (stereo not given),0.0567% [at 46 µM],–
CC[N+](C)(CC)CCOC(=O)C(O)(c1ccccc1)C1CCCCC1 (stereo not given),-0.807% [at 46 µM],–
OC(CN1CCC(Cc2ccc(F)cc2)CC1)c1ccc(Cl)cc1 (stereo not given),-0.738% [at 46 µM],–
CCn1cc(C(=O)O)c(=O)c2cnc(N3CCNCC3)nc21,-0.371% [at 18.6 µM],–
CC(C)(COC(=O)c1ccccc1)COC(=O)c1ccccc1,-0.165%,–
